# According to PubChem BioAssay AID1347413 (National Center for Advancing Translational Sciences (NCATS), 2020):
# Calls of active or inactive are those of the source. Calls follow the shape of the dose curve; as a rule, active = well fitted curve in the direction sought with a large enough effect; inactive = no such curve, though single readings can be large or run the other way.
# Test: qHTS to identify inhibitors of the type 1 interferon - major histocompatibility complex class I in skeletal muscle: tertiary screen by RT-qPCR, retest select compounds
# Settings: C25cl48 myoblasts, IFN-beta, HLA-B RT-qPCR, 24 h
# Description: Assay Submitter (PI): Travis B. Kinder Ph.D. & James Inglese Ph.D. Assay Development and Screening Technology Laboratory (ADST) National Center for Advancing Translational Sciences (NCATS), Rockville, MD National Institute of Health (NIH), Bethesda, Maryland Idiopathic inflammatory myopathies, collectively referred to as myositis, are a group of rare autoimmune diseases characterized by skeletal muscle inflammation, weakness, and usually accompanied by systemic pathologies of the skin, lungs, or vasculature. Current immunosuppressive therapies and glucocorticoids are often not curative and are accompanied by harsh side effects, especially in children with juvenile myositis. We initiated a drug repurposing and development program to identify more targeted, less toxic therapeutics to treat myositis. Although its cause is not known, muscle from a subset of patients have an abundance of the inflammatory type 1 interferon (IFN) and a down-stream product major histocompatibility complex class I (MHC class I), which are both thought to contribute to damage and weakness. We conducted quantitative high throughput screening (qHTS) on 6,576 compounds (4,679 unique) through a series of cell-based assays to identify those that inhibit the IFN-stimulated expression of MHC class I in muscle precursor cells (myoblasts). […]
compound,measurement,value
CC(C)[C@]12O[C@H]1[C@@H]1O[C@@]13[C@@]1(C)CCC4=C(COC4=O)[C@@H]1C[C@@H]1O[C@@]13C2=O,Potency,654 nM (active)
